TrxR1 substrate: is turned over as a substrate by rat TrxR1. purified TrxR1 substrate turnover, NADPH consumption readout. AID 588456. Potency, µM (top dose mostly 114 µM), for inactives: at the highest dose activity change, negative = substrate turnover. O89049. 390,000 tested, 0.01% active; note: nearly all actives have a fitted effect of over 50% in size
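Rat TrxR1, dispensed at 90 nM, was prereduced with 400 uM NADPH (final) for 5 min at ~22 deg C, then incubated with compound 15 min before 400 uM selenite. A first-read NADPH fluorescence drop versus no-compound background flagged substrates.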
Sfp inh: inhibitors of Bacillus subtilis Sfp phosphopantetheinyl transferase | Biochemical Sfp PPTase activity, qHTS | Potency, µM, for the others: largest response in the series, negative = inhibition, usual class: inhibitors | 310,000 tested, 3.5% active;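 note: the enzyme is Sfp with the accession as filed and its product quenches rhodamine fluorescence; 0% = enzyme reaction without inhibitor and -100% = no enzyme wells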
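Step 1, compound plus 15 nM Sfp-PPTase, 15 min, room temperature. Step 2, add rhodamine-CoA (5 uM) and BHQ-2-YbbR (12.5 uM). Step 3, read 525/598 nm fluorescence at 0 and 30 min.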
GLS inh: blocks human kidney-isoform glutaminase activity. GLS enzymatic activity, qHTS titration. O94925. 410,000 tested, 0.21% active. Potency, µM (doses to about 45.5 µM), inactives show top-dose activity change, negative = inhibition, most hits filed as inhibitors
Target sequence (O94925 whole entry, looked up, canonical isoform): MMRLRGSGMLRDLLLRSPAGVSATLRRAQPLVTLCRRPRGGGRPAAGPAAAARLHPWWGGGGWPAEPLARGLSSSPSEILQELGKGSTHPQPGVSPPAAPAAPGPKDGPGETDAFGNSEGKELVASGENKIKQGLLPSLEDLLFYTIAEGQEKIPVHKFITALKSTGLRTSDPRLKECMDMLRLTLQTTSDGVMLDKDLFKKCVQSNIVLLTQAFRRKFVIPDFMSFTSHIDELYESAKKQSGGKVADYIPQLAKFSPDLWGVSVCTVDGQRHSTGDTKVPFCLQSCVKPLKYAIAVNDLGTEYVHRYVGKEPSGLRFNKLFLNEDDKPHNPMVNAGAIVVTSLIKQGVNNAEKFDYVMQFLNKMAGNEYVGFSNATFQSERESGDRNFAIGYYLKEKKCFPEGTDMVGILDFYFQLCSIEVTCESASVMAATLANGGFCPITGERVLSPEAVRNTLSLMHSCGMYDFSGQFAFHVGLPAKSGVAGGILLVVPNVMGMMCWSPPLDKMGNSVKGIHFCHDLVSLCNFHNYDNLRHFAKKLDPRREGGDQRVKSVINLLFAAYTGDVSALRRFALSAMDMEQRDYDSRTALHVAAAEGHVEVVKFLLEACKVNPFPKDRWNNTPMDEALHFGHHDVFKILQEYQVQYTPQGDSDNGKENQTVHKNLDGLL
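Read-out is an Amplex red fluorescence increase coupled through glutamate oxidase and HRP, measured before and after 30 min room-temperature incubation. hKGA is in 45 mM KH2PO4 (pH 8.2) with 0.02% Tween-20; glutamine added as 1mM solution.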
KAT2A inh: GCN5L2 (KAT2A) acetyltransferase inhibition. Potency, µM (highest dose often 58.9 µM), for inactives: at the top dose activity change, negative = inhibition, hits mostly inhibitors. Q92830. GCN5L2 HAT assay, ThioGlo1 CoA-SH fluorescence. AID 504327. 390,000 tested, 0.21% active
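Compounds, pin-transferred from DMSO stocks, meet 20nM GCN5L2 for 15 min before the reaction begins with H3(1-25) peptide (75uM) and acetyl-CoA (70uM). Thiol-reactive ThioGlo1 reports CoA release over 20 min at room temperature.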
VDR inh: vitamin D3 receptor (human) inhibition. P11473. VDR-SRC2-3 peptide fluorescence polarization, 2 h. Potency, µM, for inactives: max response, negative = inhibition, most hits filed as inhibitors. 400,000 tested, 0.93% active
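FP read-out; VDR + SRC2-3 coactivator peptide; 23 nl compound by pintool; 2 h RT incubation; reagents held at 4 deg C, protected from light.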
rTrxR1 inhibitor: blocks rat thioredoxin reductase 1 | O89049 | recombinant rTrxR1, NADPH fluorescence consumption, selenite substrate | Potency, µM (titrated, usually from 114 µM), inactives show at the top dose activity change, negative = inhibition, usual class: inhibitors | 390,000 tested, 1% active; note: nearly all actives have a fitted effect of over 65% in size
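Rat TrxR1 (90 nM in the dispensed reagent) was pre-reduced with 400 uM NADPH for 5 min at room temperature, then incubated with compound for 15 min. After 400 uM selenite was added, NADPH fluorescence (Ex 340/Em 450 nm) was followed for 8 min.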
Starred values were filed as active, the others as inactive; ? = inconclusive; . = no result shown; [ ] = remark or other dose. In the library only some 3.8% were active in any assay of this set; here they are far more common. Calls come from the whole dose curve; as a rule, active = well fitted curve in the direction sought with a large enough effect; inconclusive = small, poorly fitted or top-dose-only effect, or another doubt; inactive = no such curve, though single readings can be large; an effect the other way counts as inactive or inconclusive. Unless noted, % is set by controls: 0 for no effect and ±100 for the full control effect; potency is the fitted concentration of half-maximal effect.

SMILES | TrxR1 substrate | Sfp inh | GLS inh | KAT2A inh | VDR inh | rTrxR1 inhibitor
CN1CCN(Cc2coc3c(Cl)cc(Cl)cc3c2=O)CC1 | 1% | 50µM* | -7% | -7% | -16% | -18%
CN(C)CCC(=O)N1c2ccccc2Sc2ccc(Cl)cc21 | -8% | 3% | 5% | 0% | 12% | -25%
COc1ccc(OC)c(S(=O)(=O)CC(=O)c2cc3ccc(OC)cc3oc2=O)c1 | 2% | -10% | -6% | ? | -9% | 15%
CC1=C[C@@H](O)CC(C)(C)[C@@H]1/C=C/C(C)=C/C=C/C(C)=C/C=C/C=C(C)/C=C/C=C(C)/C=C/C1=C(C)C[C@H](O)CC1(C)C | . | 50µM* | -13% | -5% | 28µM* | .
CCc1ccc(N/C(SC)=C(/C#N)C(N)=O)cc1 | 1%[57.1 µM] | 2% | -1% | -21% | 29% | 21%[57.1 µM]
O=S(=O)(NCC(c1ccc2c(c1)OCO2)N1CCOCC1)c1ccc(Br)cc1 (configuration not stated) | 4%[57.1 µM] | . | -1% | -7% | -9% | 5%[57.1 µM]
COc1ccccc1N1CSC2=C(C#N)C(c3ccc(SC)cc3)CC(=O)N2C1 (configuration not stated) | -5%[57.1 µM] | 3.5µM* | -24% | ? | 22µM* | 13µM*
COc1ccc(S(=O)(=O)N2N=C(c3cccc(NS(C)(=O)=O)c3)CC2c2ccco2)cc1 (configuration not stated) | 14% | -24% | 1% | -15% | 1% | 32%
CCc1cc[n+](-c2nc([O-])sc2C=O)cc1 | -14% | 50µM* | -13% | -5% | -3% | -55%
O=C(CC(C(=O)O)N1CCOCC1)Nc1ccc(Cl)cc1 (configuration not stated) | 6% | -9% | -1% | 1% | 0% | 13%
Cc1ccccc1NS(=O)(=O)c1cccc(C(=O)Nc2cccc(C(=O)O)c2)c1 | 2% | 15% | 1% | -7% | -17% | 18%
CC(C)(C)c1ccc(C(=O)Nc2ccc(C=C(C#N)C#N)cc2)cc1 | -7% | -12% | 4% | -6% | ? | 3.2µM*
CC(=O)CSc1ncnc2nc[nH]c12 | 12%[57.1 µM] | 0% | -5% | -6% | 14% | -2%[57.1 µM]
Cc1ccc(/C=c2\sc3n(c2=O)CN(c2ccc(Br)cc2)CN=3)o1 | -17% | 10µM* | -1% | -20% | -12% | ?
COc1ccc(NC(=O)Nc2ccccn2)cc1OC | -2% | 1% | 4% | 0% | -16% | 12%
CCN(CC)c1ccc(C(=C2C=CC(=[N+](CC)Cc3cccc(S(=O)(=O)[O-])c3)C=C2)c2ccc(N(CC)Cc3cccc(S(=O)(=O)O)c3)cc2)cc1 | . | ? | . | 10µM* | 13µM* | .
CCOc1ccc(S(=O)(=O)Nc2cccc(C(=O)N3CCN(c4ccc(OC)cc4)CC3)c2)cc1 | -4% | -3% | 38% | -8% | 11% | -3%
COc1cccc(C(Nc2ccccn2)c2oc(CO)cc(=O)c2O)c1 (configuration not stated) | -2% | 4.5µM* | 13% | -3% | ? | 71µM*
c1csc(CNc2nc(-c3ccoc3)nc3ccccc23)c1 | . | ? | . | -18% | 22µM* | .
COc1cccc(-n2cc(C(=O)Nc3cccc(C(F)(F)F)c3)c3ccccc3c2=O)c1 | -1% | . | 2% | -10% | -8% | 2%
CCOC(=O)c1c(C)[nH]c(C)c1S(=O)(=O)NCC(=O)N1CCN(c2ccccc2F)CC1 | -1%[57.1 µM] | . | -24% | -21% | 5% | 10%[57.1 µM]
Cc1ccc(NC(=S)NNC(=S)NCc2ccccc2)cc1 | -7% | 56µM* | 47% | -8% | 50µM* | ?
Cc1ccccc1C1=N/C(=C/c2cccs2)C(=O)O1 | -4% | -21% | 5% | -9% | -1% | 6%
O=C(C=Cc1ccco1)N1CCOCC1 | -9%[2.29 µM] | . | -14% | . | -4% | -19%[57.1 µM]
CCOc1cccc(CNc2ccc(O)cc2)c1OCc1ccc(Cl)cc1 | -12% | 45µM* | 14% | -13% | ? | 45µM*
SMILES | TrxR1 substrate | Sfp inh | GLS inh | KAT2A inh | VDR inh | rTrxR1 inhibitor
COC(=O)CC1C(=O)NCCN1C(=S)NC(=O)c1sc2ccccc2c1Cl (configuration not stated) | 1% | 79µM* | -1% | -2% | -5% | ?
O=C(Nc1ccc2c(c1)OCO2)N1CCCc2ccccc21 | 3% | 1% | 20% | 3% | -1% | 18%
O=C(NNC(=O)c1cccs1)c1ccco1 | 3%[57.1 µM] | 89µM* | 5% | -6% | -2% | 14%[57.1 µM]
Cc1cc(=O)[nH]c(NN=C2C3CC4CC(C3)CC2C4)n1 | -3% | 45µM* | 0% | -4% | 0% | -5%
Cc1ccc2cccc(NC(=S)NC(=O)c3ccccc3)c2n1 | 7% | ? | 7% | 1% | 2% | 2%
Cn1c(/C(C#N)=C/c2ccc(O)cc2)nc2ccccc21 | -10% | -7% | 20% | -8% | 16% | -11%
C=C(C)CNC(=S)Nc1sc2c(c1C(=O)OCC)CC(C)(C)OC2 | -12% | 40µM* | -16% | -1% | ? | 0%[57.1 µM]
CC(C)c1nnc(NC(=O)CN2C(=O)c3ccccc3C2=O)s1 | 12% | -12% | 9% | -3% | 5% | 18%
CCN(C(=S)Nc1cc(S(=O)(=O)N2CCOCC2)ccc1Cl)c1cccc2ccccc12 | 87% | 4µM* | -2% | -11% | -18% | -22%
O=C1C=C(Nc2ccc(O)cc2)C(=O)c2ccccc21 | 5% | -7% | ? | 2% | 0% | 5%
Brc1ccc(-c2nnc(-c3ccccc3Br)o2)cc1 | 11%[57.1 µM] | 50µM* | -5% | -11% | 3% | 15%[57.1 µM]
CN(C)c1ccnc(C(=O)O)c1 | 9%[57.1 µM] | 56µM* | -6% | -4% | 12% | 8%[57.1 µM]
Cc1cccc(NC(=O)CSc2nc(=O)n(Cc3ccccn3)c3c2CCC3)c1C | -7%[57.1 µM] | . | 6% | -3% | -4% | -10%[57.1 µM]
CC(C)CC1=C/C(=C/c2ccc(-c3ccccc3)o2)C(=O)O1 | 72% | ? | 11µM* | ? | ? | ?
CCOC(=O)C1(Cc2ccc(Cl)cc2)CCN(C2CCC2)CC1 | -3%[57.1 µM] | 18% | 4% | -12% | -4% | -12%[57.1 µM]
C=CCn1c(-c2ccccc2)c[nH]c1=S | 30% | 79µM* | ? | -10% | -2% | 15%
O=C(c1noc2c1CCc1ccccc1-2)N1CCc2ccccc2C1 | . | 1µM* | . | -12% | . | .
Cc1ccc2occ(/C=C/C(=O)O)c(=O)c2c1 | -8% | 17% | -16% | -10% | -8% | 20%[57.1 µM]
C=CCn1c(SCC(=O)Nc2c(C)nn(Cc3ccccc3)c2C)nnc1C(O)c1ccccc1 (configuration not stated) | 10% | -3% | -1% | -2% | 13% | 10%
c1cncc(-c2nn3c(Cn4cnc5ccccc54)nnc3s2)c1 | 13%[57.1 µM] | -83% | -23% | -17% | -99% | -12%
